For 90 compounds, B-score results are on record in PubChem BioAssay AID449739 (Vanderbilt High Throughput Screening Facility, 2010).

In all, about 100,000 compounds went through this assay and about 4,200 (4.2%) were called active.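 Rule for the calls: active = single-dose well whose peak fluorescence ratio is a statistical outlier from its plate by either plate-standardised score or position-corrected B-score; inactive = the rest.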 The list comes from a sample in which actives are over-represented; it also holds similar structures and randomly drawn compounds.

The target in this assay is Voltage-dependent T-type calcium channel subunit alpha-1H (Homo sapiens) (UniProt O95180). The experiment in a line: Cav3.2 calcium influx blockers – cell-based, Fluo-4 calcium fluorescence, FDSS, MLSMR library, primary screen (AID 449739). The conditions noted are these: Cav3.2-expressing cells, at 10 µM, hits give low values.
Chain of Voltage-dependent T-type calcium channel subunit alpha-1H (Homo sapiens) (O95180 whole entry, looked up): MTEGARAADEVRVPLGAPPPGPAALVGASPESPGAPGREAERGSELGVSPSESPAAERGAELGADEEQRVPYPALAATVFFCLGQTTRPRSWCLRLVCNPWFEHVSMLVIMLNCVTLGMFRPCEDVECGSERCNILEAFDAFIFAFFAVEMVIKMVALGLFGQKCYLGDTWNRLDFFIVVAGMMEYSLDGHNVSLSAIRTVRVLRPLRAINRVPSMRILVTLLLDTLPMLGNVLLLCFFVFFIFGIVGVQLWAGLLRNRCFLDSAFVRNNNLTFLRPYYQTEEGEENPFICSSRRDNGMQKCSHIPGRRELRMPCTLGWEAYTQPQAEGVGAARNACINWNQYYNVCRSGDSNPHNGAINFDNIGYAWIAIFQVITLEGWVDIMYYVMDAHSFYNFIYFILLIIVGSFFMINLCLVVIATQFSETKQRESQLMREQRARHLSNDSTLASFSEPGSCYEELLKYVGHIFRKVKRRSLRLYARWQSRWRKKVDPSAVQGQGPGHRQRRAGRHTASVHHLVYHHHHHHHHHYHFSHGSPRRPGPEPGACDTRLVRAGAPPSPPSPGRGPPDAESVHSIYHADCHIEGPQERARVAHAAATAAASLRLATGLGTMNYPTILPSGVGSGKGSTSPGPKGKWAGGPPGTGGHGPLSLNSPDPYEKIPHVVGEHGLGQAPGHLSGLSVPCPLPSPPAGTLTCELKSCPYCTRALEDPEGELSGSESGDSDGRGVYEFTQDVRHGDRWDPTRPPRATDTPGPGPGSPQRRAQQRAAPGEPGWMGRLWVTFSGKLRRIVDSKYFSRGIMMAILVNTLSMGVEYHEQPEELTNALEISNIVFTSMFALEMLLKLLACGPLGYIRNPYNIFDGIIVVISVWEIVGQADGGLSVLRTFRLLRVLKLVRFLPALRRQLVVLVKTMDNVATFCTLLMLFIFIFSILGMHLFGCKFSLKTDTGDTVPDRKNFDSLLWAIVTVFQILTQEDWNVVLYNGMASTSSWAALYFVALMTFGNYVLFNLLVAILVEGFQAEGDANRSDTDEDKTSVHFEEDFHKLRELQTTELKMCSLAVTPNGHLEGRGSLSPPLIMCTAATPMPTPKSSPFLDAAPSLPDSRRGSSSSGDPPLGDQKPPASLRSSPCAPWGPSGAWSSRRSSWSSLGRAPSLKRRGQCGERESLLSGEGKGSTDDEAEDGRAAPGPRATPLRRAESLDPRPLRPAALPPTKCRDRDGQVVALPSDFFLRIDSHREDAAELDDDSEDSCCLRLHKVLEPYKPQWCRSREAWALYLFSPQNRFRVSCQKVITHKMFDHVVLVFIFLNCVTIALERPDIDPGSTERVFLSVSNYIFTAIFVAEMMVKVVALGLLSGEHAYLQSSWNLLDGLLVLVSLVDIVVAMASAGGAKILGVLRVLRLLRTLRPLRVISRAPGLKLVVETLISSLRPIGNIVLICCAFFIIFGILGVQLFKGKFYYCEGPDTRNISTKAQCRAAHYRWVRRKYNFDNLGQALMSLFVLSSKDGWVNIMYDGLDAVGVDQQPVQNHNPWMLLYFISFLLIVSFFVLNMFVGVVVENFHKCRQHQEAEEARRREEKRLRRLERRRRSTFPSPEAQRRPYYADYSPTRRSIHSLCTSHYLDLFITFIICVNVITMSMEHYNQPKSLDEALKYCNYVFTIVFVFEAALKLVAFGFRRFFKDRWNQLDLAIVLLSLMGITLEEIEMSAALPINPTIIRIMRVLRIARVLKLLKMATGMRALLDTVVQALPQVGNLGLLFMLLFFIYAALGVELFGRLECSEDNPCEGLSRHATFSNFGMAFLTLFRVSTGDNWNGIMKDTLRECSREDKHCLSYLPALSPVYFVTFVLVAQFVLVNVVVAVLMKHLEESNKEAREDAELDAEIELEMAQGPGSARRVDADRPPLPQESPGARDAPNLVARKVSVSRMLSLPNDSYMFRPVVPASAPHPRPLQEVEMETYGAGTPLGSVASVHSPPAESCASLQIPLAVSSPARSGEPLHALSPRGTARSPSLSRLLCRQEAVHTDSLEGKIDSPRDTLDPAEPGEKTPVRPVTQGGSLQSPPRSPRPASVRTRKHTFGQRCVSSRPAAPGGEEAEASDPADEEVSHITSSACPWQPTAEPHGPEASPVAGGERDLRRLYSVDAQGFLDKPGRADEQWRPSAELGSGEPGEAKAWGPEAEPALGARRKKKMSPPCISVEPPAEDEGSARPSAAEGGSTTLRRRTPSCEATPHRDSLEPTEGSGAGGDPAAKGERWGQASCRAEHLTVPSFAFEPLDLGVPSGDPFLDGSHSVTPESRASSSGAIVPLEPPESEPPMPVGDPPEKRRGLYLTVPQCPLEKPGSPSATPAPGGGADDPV
`COC(=O)c1nc(NC(=O)c2ccc(Cl)cc2)n[nH]1`: the B-score was 1.01 (inactive).

`O=C(CSc1nc2ccccc2o1)N1CCN(c2ccccc2)CC1`: the B-score was -0.102 (inactive).

For the compound `NCCCC[C@@H]1NC(=O)[C@H](CCC(=O)O)NC(=O)c2cc([N+](=O)[O-])cc(I)c2NCC[C@@H](C(N)=O)NC1=O`, the B-score was 0.612 (inactive).

On to `CCCC(=O)NC(C)C(c1cccs1)N1CCN(c2ccccc2)CC1` (stereo not given), for which the B-score was -0.0337 (inactive).

With `O=C(c1cccs1)N1CCN(Cc2ccc3c(c2)OCO3)CC1`, the B-score is 0.274 (inactive).

Regarding `O=C(NCCc1ccccc1)/C(=C\c1ccc([N+](=O)[O-])cc1)NC(=O)c1ccccc1`, the B-score was 0.653 (inactive).

`Cc1c(CCO)c(=O)[nH]n1C(=O)c1c(F)cccc1F`: the B-score was 0.442 (inactive).

Take `Cn1c(SCC(=O)N2CCCc3ccccc32)nc2ccccc2c1=O`: the B-score was -2.58 (inactive).

With `O=C(Nc1cccc2ncccc12)C(Cl)(Cl)Cl`, the B-score was 1.36 (inactive).

For `COc1cc(NC(=O)c2cncc(-c3ccc(C#N)cc3)c2)cc(C(=O)Nc2cccc(C(F)(F)F)c2)c1`, the B-score was 0.721 (inactive).

In the case of `CONC(=O)c1cc(OCC(F)(F)F)ccc1OCC(F)(F)F`, the B-score was 0.627 (inactive).

Take `Cc1ccc2c(c1)N(CC(=O)N(Cc1ccccn1)Cc1ccco1)C(=O)C(C(C)C)O2` (stereo not given): the B-score was -6.96 (active).

Take `COC(=O)c1ccccc1OCC(=O)N1CCN(c2ccc(Cl)cc2)CC1`: the B-score is -1.9 (inactive).

As to `COCCCn1c(SCC(=O)Nc2ccccc2)nnc1-c1ccncc1`, the B-score was -1.03 (inactive).

Turning to `C=CCn1c(SCC(=O)NCc2ccccc2)nnc1-c1cc(Br)ccc1O`, the B-score was -6.89 (active).

Consider `COc1ccc2c(c1)SC(C)CC2=O` (stereo not given), for which the B-score is -0.0138 (inactive).

For `CCOC(=O)c1sc2nc(SC)nc(-c3ccccc3)c2c1N`, the B-score is -0.0983 (inactive).

Consider `Cc1nnc(SCC(=O)N2CCc3ccccc3C2)s1`, for which the B-score is 0.719 (inactive).

Regarding `O=C(CN1CCN(c2ccc(F)cc2)CC1)Nc1cccc(C(F)(F)F)c1`, the B-score was -5.59 (active).

As for `CC[C@H](C)[C@@H](C(=O)N1CCNCC1)n1cc([C@@H](N)Cc2ccc(O)cc2)nn1`, the B-score is 0.0182 (inactive).

On to `Cc1c(NC(=O)CCCOc2ccccc2)cccc1[N+](=O)[O-]`, for which the B-score is -0.161 (inactive).

Consider `COc1ccc(C(c2nnnn2C2CCCCC2)N2CCN(c3ccccc3F)CC2)cc1` (stereo not given), for which the B-score was -6.41 (active).

As for `N#Cc1cc([N+](=O)[O-])ccc1Oc1cccc(/C=N/NC(=O)c2ccc(Cl)cc2)c1`, the B-score was -0.086 (inactive).

For `Cc1ccc(C(=O)NCCNS(=O)(=O)c2ccccc2)cc1`, the B-score is 0.965 (inactive).

Turning to `COc1ccc2nc(SCC(=O)Nc3c(C)cc(C)cc3C)[nH]c2c1`, the B-score is -0.844 (inactive).

For `COc1cc([C@H](Cc2ccccc2)NC(C)=O)oc(=O)c1`, the B-score was -0.786 (inactive).

With `CC(=O)Nc1ccccc1C(=O)C(=O)Nc1ccc(F)cc1`, the B-score was 0.288 (inactive).

For the compound `Cc1ccc(C2(c3ccc(C)cc3)NC(=O)N(Cc3c(C)noc3C)C2=O)cc1`, the B-score is -6.31 (active).

In the case of `CC(Sc1nc2ccccc2c(=O)n1Cc1ccco1)C(=O)c1ccccc1` (stereo not given), the B-score is -4.25 (active).

With `CNC(=S)N1N=C(c2ccccc2)CC1c1ccc(Br)cc1` (stereo not given), the B-score was -7.33 (active).

Turning to `C#CCOCCOCCOCCNc1nc(N2CCN(C(=O)C([C@@H](C)CC)n3cc(C(N)COC(=O)C(F)(F)F)nn3)CC2)nc(N2CCN(C(=O)[C@H](Cc3ccc(O)cc3)n3cc(C(N)[C@H](C)CC)nn3)CC2)n1` (stereo not given in full), the B-score was 0.00651 (inactive).

As for `Cc1ccc(C(=O)NC2CCN(C(=O)N3CCOCC3)CC2)cc1`, the B-score was 1.24 (inactive).

With `O=C(N/N=C\c1cccc(Br)c1)c1ccccc1-n1cccc1`, the B-score was -6.5 (active).

With `Cc1ccc2c(c1)-c1c(ssc1=S)C(C)(C)N2C(=O)CN1C(=O)c2ccccc2C1=O`, the B-score is -1.31 (inactive).

In the case of `O=C(ON=C1CCN(S(=O)(=O)c2ccccc2)CC1)c1ccc(Cl)cc1`, the B-score was 0.782 (inactive).

For `Cc1ccc(-c2csc(N(Cc3ccco3)C(=O)c3cccs3)n2)cc1`, the B-score is -1.85 (inactive).

For the compound `O=C(CCn1c(=O)[nH]c2ccccc2c1=O)NCCCN1CCN(c2cccc(Cl)c2)CC1`, the B-score is -7.26 (active).

As to `Cc1ccc(C(=O)N/C(=C/C=C/c2ccccc2)C(=O)NCc2ccco2)cc1`, the B-score is -4.77 (active).

As to `CCOc1ccccc1N(CC(=O)NC1CCCCC1)C(=O)CCCC(=O)Nc1ccccn1`, the B-score was -8.92 (active).

In the case of `O=C(Nc1cccc2ncccc12)c1ccc(-c2ccc(Cl)cc2Cl)o1`, the B-score was -0.641 (inactive).

Take `CC(=O)N1CCN(C(=O)Nc2cccc(C(F)(F)F)c2)CC1`: the B-score is 0.454 (inactive).

In the case of `Cc1ccc(S(=O)(=O)NCC(=O)N2CCN(c3ccccn3)CC2)cc1`, the B-score was 0.189 (inactive).

As to `CC(C)CC(CO)N1CCN(C(=O)c2ccc(Cl)cc2Cl)CCC1=O` (stereo not given), the B-score was 0.363 (inactive).

Turning to `CC(C)C(=O)OCC(=O)Nc1ccc2c(c1)CCC2`, the B-score was 0.246 (inactive).

On to `CCOc1ccccc1Nc1nnc(SCc2ccc(C(=O)OC)o2)s1`, for which the B-score is -3.2 (inactive).

As for `CC(C)(C)NS(=O)(=O)CC12CCC(CC1=O)C2(C)C` (stereo not given), the B-score was 0.0444 (inactive).

Take `COc1ccc(OC)c(NC(=O)CCN2CCC(C)CC2)c1`: the B-score is -3.95 (active).

For the compound `CCC(=O)NC(=Nc1nc2ccccc2s1)NC(=O)CC`, the B-score was -0.485 (inactive).

In the case of `NC(=O)CC[C@@H]1NC(=O)[C@@H]2CCCN2C(=O)c2cc([N+](=O)[O-])cc(F)c2NCCC[C@@H](C(N)=O)NC1=O`, the B-score is 0.224 (inactive).

Consider `COc1ccc(Nc2nc(Cl)nc(NCc3ccco3)n2)cc1`, for which the B-score was -0.534 (inactive).

Turning to `CCCc1[nH]nc2c1C(c1ccc(Br)s1)C(C#N)=C(N)O2` (stereo not given), the B-score is 0.903 (inactive).

`Cc1ccc(NC(=S)NC(=O)c2ccc(-c3ccccc3)cc2)cc1`: the B-score is -0.678 (inactive).

Regarding `CCC(=O)OCc1c(C(F)(F)F)nn(C)c1Oc1cccc(C(F)(F)F)c1`, the B-score was -5.08 (active).

For the compound `O=C(NCc1ccco1)c1cc2sccc2n1Cc1ccc(F)cc1`, the B-score is -5.53 (active).

For `O=C(O)/C=C/C(=O)Nc1ccc(F)cc1F`, the B-score is 0.769 (inactive).

Regarding `CCOc1cc(/C=C2/N=C(c3ccc(C(C)(C)C)cc3)OC2=O)cc(Cl)c1OS(C)(=O)=O`, the B-score is -1.04 (inactive).

In the case of `Cc1[nH]n(-c2cccc(Cl)c2)c(=O)c1/C=N/n1c(C)nc2ccccc2c1=O`, the B-score is -5.96 (active).

As for `CCOc1ccc(S(=O)(=O)n2ccnc2)c2ccccc12`, the B-score is 0.109 (inactive).

Consider `COc1ccc(C#Cc2c(-c3ccc(OC)cc3)oc3ccc(-c4ccc5c(c4)OCO5)cc23)cc1`, for which the B-score was -2.98 (inactive).

In the case of `Cc1ccc(C(=O)NCC(=O)O)cc1S(=O)(=O)N1CCCCC1`, the B-score is 1.06 (inactive).

Regarding `CCOC(=O)c1ccccc1NC(=O)c1c(N)n(C)c(=O)[nH]c1=O`, the B-score was 1.01 (inactive).

As to `COC(=O)C1=C(C(=O)OC)[C@@H]2N(C)c3ccccc3[C@@]23C[C@@H](C(=O)OC)N(C(C)=O)C3=N1`, the B-score was 0.294 (inactive).

On to `CCOC(=O)c1c(NC(=O)C(C)Sc2c[nH]c3ccccc23)sc2c1CCC2` (stereo not given), for which the B-score was -0.96 (inactive).

Consider `CCO[C@H]1OC(C(=O)O)=C[C@@H](C2CCCCC2)[C@@H]1CCCO`, for which the B-score was -0.908 (inactive).

With `Cc1ccc(/C=N/NC(=O)C(NC(=O)c2ccccc2)c2n[nH]c(=O)c3ccccc23)cc1` (stereo not given), the B-score was -4.96 (active).

Regarding `O=C(Nc1cccc(NC(=O)N2CCN(c3ccccc3)CC2)c1)N1CCN(c2ccccc2)CC1`, the B-score was -6.86 (active).

Take `O=C(Nc1ccccc1)N1CCN(Cc2ccccc2)CC1`: the B-score is 0.4 (inactive).

With `COc1ccc(C(=O)CN(C(=O)c2ccc(Cl)cc2)N2C(=O)c3ccccc3C2=O)cc1`, the B-score is -1.99 (inactive).

As for `COc1ccc(CN2[C@@H](CC(=O)O)c3cc(F)ccc3S2(=O)=O)cc1`, the B-score was -2.11 (inactive).

On to `Cc1ccc(CNC(=O)c2ccc3c(c2)S(=O)(=O)c2ccccc2C3=O)cc1`, for which the B-score is 0.00734 (inactive).

Regarding `Cc1ccc(N(CC(=O)Nc2cccc(N(C)S(C)(=O)=O)c2)S(C)(=O)=O)cc1`, the B-score is 1.01 (inactive).

As to `COc1ccc(CCNC(=O)C2CCCN(Cc3nc(-c4cccc(Cl)c4)oc3C)C2)cc1OC` (stereo not given), the B-score is -3.48 (active).

As for `C[C@@H]1NC(=O)c2cc([N+](=O)[O-])cc(F)c2NCCC[C@@H](C(N)=O)NC(=O)[C@H](CC(N)=O)NC1=O`, the B-score was 0.0125 (inactive).

Take `Cn1cc(CCC(=O)NCc2ccc3c(c2)OCO3)c2ccccc21`: the B-score is -2.19 (inactive).

As to `CCOC(=O)c1ccc(N2C(=O)CC(N(C)Cc3ccccc3)C2=O)cc1` (stereo not given), the B-score is 0.0731 (inactive).

With `CCCn1c(C(O)c2cc(OC)ccc2OC)nc2ccccc21` (stereo not given), the B-score is -1.69 (inactive).

In the case of `Cc1ccccc1OCC(=O)NCC(=O)OCC(=O)c1ccc2ccccc2c1`, the B-score is -0.0134 (inactive).

In the case of `COc1ccc(NC(=O)CSc2nc(N)c(-c3ccccc3)c(=O)[nH]2)cc1`, the B-score was 0.0212 (inactive).

Consider `O=C(NC1CCCCC1)N1CCc2[nH]c3ccccc3c2C1`, for which the B-score is -0.408 (inactive).

Consider `CC(C)(C)NC(=O)C(c1ccco1)N(Cc1ccc2c(c1)OCO2)C(=O)Cn1nnc2ccccc21` (stereo not given), for which the B-score was -1.57 (inactive).

Regarding `Cc1cccc(C(=O)Nc2ccccc2-c2nnn(CC(=O)Nc3ccc4c(c3)OCCO4)n2)c1`, the B-score was 0.0432 (inactive).

Turning to `CCN(CC)C(=O)CC(c1ccc2c(c1)OCO2)c1c(OC)cc(OC)c2c(-c3ccccc3)cc(=O)oc12` (stereo not given), the B-score was -1.45 (inactive).

`Cc1ccccc1NC(=O)C(C)c1ccc(-c2ccccc2)c(F)c1` (stereo not given): the B-score is -0.689 (inactive).

In the case of `Cc1onc(-c2c(Cl)cccc2Cl)c1C(=O)c1c[nH]c(C(=O)NC2CC2)c1`, the B-score was 0.359 (inactive).

For `NS(=O)(=O)c1cccnc1Nc1cccc(Cl)c1`, the B-score is -0.12 (inactive).

On to `Cc1nn(C(=O)c2ccoc2C)c(N)c1-c1ccccc1`, for which the B-score was -1.25 (inactive).

On to `Cc1cccc(N(C(=O)Cc2cccs2)C(C(=O)NC2CCCC2)c2ccsc2)c1` (stereo not given), for which the B-score is -1.16 (inactive).

Regarding `CN(c1ccc(C(=O)NCc2ccccn2)cc1)S(C)(=O)=O`, the B-score was 0.091 (inactive).

Take `CCO[C@@H]1OC(C(N)=O)=C[C@H](c2ccc(Br)cc2)[C@H]1CCCO`: the B-score is 0.335 (inactive).

As to `CC(=O)C1=C(C)NC(C)=C(C(C)=O)C1c1cn(-c2ccccc2)nc1-c1cccs1`, the B-score is -3.89 (active).
